Laboratory results: PubChem BioAssay AID651598 (Sanford-Burnham Center for Chemical Genomics, 2012)
Where “and” joins values, the source holds several entries; their conditions need not be identical. Equal values may be shown once.

target: C-X-C chemokine receptor type 6 (Homo sapiens) (UniProt O00574); assay: APJ beta-arrestin recruitment blockade alongside CXCR6 – cell-based, DiscoveRx, panel, CHO-K1, counter-screen for CXCR6 antagonist project, SAR follow-up (AID 651598); conditions: CHO-K1 PathHunter beta-arrestin luminescence, antagonist mode; run 1, at 80 µM (top of the series)
Sequence (O00574 whole entry, looked up): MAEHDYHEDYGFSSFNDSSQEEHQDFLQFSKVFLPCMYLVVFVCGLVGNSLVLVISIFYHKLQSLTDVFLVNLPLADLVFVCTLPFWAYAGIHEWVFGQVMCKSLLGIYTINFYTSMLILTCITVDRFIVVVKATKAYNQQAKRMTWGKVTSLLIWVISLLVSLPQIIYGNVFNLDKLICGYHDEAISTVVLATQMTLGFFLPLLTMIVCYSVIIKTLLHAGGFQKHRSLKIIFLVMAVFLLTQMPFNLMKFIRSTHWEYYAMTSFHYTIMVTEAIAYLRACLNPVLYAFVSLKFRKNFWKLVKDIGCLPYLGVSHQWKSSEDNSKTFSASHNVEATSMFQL

**Q.** For `COc1cc(C(=O)NC2CC3CCC(C2)N3CC(=O)Nc2ccccc2)cc(OC)c1OC` (stereo not drawn), which inhibition is on record?
**A.** Its inhibition is 59.5% and 13.9%.

**Q.** How did the inhibition turn out when `COc1cc(C(=O)NC2CC3CCCC(C2)N3CC(=O)Nc2ccccc2)cc(OC)c1OC` (stereo not drawn) was run?
**A.** The inhibition was 89.3% and 49.6% and 26.4%.

**Q.** How did the inhibition turn out when `COc1cc(C(=O)NC2CCN(CC(=O)Nc3ccccc3)CC2)cc(OC)c1OC` was run?
**A.** The inhibition was 4.26%.
